Results: PubChem BioAssay AID1671202 (University of Kansas High Throughput Screening Laboratory, 2021)
Values joined by “and” are separate entries in the source; they are usually repeats but may differ in a detail not shown here. Equal entries are not always repeated. The campaign covered roughly 190,000 compounds. About 6,900 (3.6%) were called active. This is one part of a sample in which actives are shown more often than they occur. No stated cut-off is given here; in the data, active means inhibition above about 50%; inactive means the rest. A structure can be active in one record and inactive in another.

molecular target: Huntingtin (Homo sapiens) (UniProt P42858); assay: mutant huntingtin-calmodulin interaction inhibitors – biochemical, AlphaScreen, primary screen (AID 1671202); settings: AlphaScreen His-mHTT/GST-CaM binding, luminescence; at 15 µM, stronger effect = higher value;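 on inhibition: 0% = both proteins with DMSO and 100% = one protein alone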
Sequence (P42858 whole entry, looked up, stated change not applied): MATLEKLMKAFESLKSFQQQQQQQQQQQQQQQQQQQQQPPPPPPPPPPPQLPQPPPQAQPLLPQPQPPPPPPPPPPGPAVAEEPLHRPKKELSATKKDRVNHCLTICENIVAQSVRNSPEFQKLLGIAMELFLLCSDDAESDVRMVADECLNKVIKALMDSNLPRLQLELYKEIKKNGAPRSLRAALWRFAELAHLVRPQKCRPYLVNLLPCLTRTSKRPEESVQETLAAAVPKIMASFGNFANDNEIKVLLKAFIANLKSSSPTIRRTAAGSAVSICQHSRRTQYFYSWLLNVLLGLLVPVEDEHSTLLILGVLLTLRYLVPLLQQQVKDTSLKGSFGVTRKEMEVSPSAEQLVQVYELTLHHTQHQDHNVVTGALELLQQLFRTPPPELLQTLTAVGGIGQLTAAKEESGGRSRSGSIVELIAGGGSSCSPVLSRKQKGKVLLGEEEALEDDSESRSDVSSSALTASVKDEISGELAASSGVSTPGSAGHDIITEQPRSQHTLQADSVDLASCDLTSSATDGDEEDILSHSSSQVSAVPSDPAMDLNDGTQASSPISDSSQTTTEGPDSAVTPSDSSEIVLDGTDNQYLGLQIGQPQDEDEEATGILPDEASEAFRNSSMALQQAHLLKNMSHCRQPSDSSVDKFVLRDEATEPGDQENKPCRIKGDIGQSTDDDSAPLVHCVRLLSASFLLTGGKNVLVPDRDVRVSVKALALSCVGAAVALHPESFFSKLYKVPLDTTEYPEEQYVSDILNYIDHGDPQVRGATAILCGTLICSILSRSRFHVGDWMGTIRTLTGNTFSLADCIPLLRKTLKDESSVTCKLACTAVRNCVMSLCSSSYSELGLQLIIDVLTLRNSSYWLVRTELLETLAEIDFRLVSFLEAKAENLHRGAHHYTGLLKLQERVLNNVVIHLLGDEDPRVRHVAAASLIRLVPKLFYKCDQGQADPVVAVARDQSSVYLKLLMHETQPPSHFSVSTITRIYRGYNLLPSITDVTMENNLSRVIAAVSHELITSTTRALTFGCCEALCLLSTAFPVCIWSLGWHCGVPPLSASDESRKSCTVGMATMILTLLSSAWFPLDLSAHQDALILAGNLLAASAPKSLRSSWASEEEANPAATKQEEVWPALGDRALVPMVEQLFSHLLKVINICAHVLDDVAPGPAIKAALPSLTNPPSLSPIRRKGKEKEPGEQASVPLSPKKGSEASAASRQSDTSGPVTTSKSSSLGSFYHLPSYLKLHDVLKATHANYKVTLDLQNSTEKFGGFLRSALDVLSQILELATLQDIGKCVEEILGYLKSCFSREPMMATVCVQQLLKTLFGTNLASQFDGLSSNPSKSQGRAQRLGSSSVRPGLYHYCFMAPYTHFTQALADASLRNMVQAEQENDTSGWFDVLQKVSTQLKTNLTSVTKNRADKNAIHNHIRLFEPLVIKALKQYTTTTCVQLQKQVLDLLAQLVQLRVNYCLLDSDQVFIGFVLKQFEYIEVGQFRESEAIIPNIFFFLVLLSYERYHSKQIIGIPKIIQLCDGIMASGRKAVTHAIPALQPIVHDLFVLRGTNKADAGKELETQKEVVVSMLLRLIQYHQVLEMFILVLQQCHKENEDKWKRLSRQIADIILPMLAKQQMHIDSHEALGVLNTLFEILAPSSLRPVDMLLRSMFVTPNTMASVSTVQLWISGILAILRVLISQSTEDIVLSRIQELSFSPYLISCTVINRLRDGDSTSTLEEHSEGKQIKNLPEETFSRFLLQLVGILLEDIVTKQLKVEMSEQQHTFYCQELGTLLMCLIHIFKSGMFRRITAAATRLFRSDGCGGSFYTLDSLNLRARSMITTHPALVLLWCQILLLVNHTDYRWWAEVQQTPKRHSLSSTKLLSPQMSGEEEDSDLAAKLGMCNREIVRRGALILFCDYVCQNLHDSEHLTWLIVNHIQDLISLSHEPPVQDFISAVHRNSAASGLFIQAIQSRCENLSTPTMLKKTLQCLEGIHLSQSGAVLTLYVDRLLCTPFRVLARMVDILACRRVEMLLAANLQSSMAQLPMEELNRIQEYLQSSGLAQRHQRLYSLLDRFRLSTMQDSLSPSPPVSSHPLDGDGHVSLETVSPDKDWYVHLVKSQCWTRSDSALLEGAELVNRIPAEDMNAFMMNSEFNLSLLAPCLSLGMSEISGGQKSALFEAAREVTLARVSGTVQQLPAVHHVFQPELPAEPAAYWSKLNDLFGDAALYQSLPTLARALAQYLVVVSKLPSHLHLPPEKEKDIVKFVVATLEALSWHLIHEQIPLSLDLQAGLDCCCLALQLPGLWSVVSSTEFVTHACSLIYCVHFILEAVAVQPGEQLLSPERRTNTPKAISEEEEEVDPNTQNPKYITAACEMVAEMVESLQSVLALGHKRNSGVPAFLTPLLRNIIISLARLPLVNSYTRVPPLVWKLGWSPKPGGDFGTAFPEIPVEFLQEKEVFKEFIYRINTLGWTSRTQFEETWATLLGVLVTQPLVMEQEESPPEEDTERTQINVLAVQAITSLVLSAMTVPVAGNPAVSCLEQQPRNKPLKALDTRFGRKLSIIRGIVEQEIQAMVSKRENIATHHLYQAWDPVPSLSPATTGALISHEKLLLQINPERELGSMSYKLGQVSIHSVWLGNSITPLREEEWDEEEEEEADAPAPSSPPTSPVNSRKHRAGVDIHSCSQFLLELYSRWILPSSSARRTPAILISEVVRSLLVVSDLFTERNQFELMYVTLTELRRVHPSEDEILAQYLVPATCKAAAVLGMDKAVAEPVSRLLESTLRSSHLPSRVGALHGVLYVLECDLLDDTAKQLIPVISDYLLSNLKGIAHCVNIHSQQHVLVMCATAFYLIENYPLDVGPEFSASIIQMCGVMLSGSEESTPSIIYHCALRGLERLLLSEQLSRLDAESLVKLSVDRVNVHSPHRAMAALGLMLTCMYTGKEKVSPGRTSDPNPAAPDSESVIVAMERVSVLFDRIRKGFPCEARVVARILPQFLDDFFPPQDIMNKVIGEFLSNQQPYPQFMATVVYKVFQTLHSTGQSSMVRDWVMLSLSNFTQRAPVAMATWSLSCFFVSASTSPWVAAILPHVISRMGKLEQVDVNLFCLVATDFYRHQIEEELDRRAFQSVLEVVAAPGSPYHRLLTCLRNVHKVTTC

SMILES | inhibition
Cc1nc(N)sc1-c1csc(Nc2ccc(O)cc2)n1 | 41.5% (inactive)
COc1cc(CN2CCN(CCO)CC2)c([N+](=O)[O-])cc1OC | 1.8% (inactive)
COc1cccc(C=C2Oc3cc(OCC(=O)NN)ccc3C2=O)c1OC | 4.1% (inactive)
c1cc(N2CCCCCC2)ncc1-c1noc(CN2CCCC2)n1 | 15.8% (inactive)
CCCCOc1ccc(C(=O)Nc2nnc(-c3ccncc3)o2)cc1 | 40.2% (inactive)
O=C(c1ccsc1)N1CCCC2(C1)Nc1ccccc1NC2=NC1CCCC1 (configuration not stated) | 4.96% (inactive)
CCOC(=O)C1CCN(C(=O)CCN2C(=O)c3ccccc3S2(=O)=O)CC1 | -1.8% (inactive)
COc1ccc(C2C(=C(O)c3ccc(Cl)cc3)C(=O)C(=O)N2CCCN(C)C)c(OC)c1 (configuration not stated) | -4.4% (inactive)
Brc1ccc(CNC23CN4CN(CN(C4)C2)C3)cc1 | 2% (inactive)
CC(C)C(=O)N(C)CC(=O)N1N=C(c2ccccc2Cl)CC1c1ccc(F)cc1 (configuration not stated) | 57% (active)
COc1ccc2c(c1)C1=NN(C(C)=O)C(c3cccc([N+](=O)[O-])c3)C1CC2 (configuration not stated) | 3% (inactive)
CCN1CCN(c2ncc3c(n2)CCN(Cc2ccccc2Cl)C3)CC1 | 39% (inactive)
CCN1CCN(c2ncc3c(n2)CCN(Cc2cc(OC)c(OC)cc2OC)C3)CC1 | 23.9% (inactive)
CCN(CC)S(=O)(=O)N(CC(=O)NC(C)(C)C)Cc1ccc(F)cc1 | -4% (inactive)
COc1ccc(/C=C2\SC(=O)N(CN3CCOCC3)C2=O)cc1 | -4% (inactive)
O=[N+]([O-])c1cccc(C=Nc2ccc3nc(-c4cccc(F)c4)oc3c2)c1O | 1% (inactive)
CSC1=C(C#N)C(c2cccs2)CC(=O)N1 (configuration not stated) | -7.7% (inactive)
O=C(CSc1nnc(-c2ccco2)c(-c2ccco2)n1)Nc1ccc(Br)cc1 | 79% (active)
COc1ccc([N+](=O)[O-])cc1NCc1ccccc1Br | -6.4% (inactive)
O=C(COc1ccc(Br)cc1)Nc1ccccc1C(F)(F)F | -57% (inactive)
COc1ccc(/C=C2\N=C(c3cccc(Br)c3)OC2=O)cc1 | -5% (inactive)
O=C(CN1N=C(c2ccccc2)CCC1=O)NCCc1ccc(Cl)cc1 | 29% (inactive)
Cc1ccc(C(=O)N2CCN(c3ccccc3)CC2)c(Cl)c1 | 2.2% (inactive)
O=C(Nc1cccc(NC(=O)c2ccccc2Cl)c1)c1ccccc1Cl | 1% (inactive)
Cc1n[nH]c(=O)nc1N/N=C/c1cccs1 | active

SMILES | inhibition
Cc1cc(C(=O)Nc2ccccc2)nc2ccnn12 | -10.8% (inactive)
COc1ccc(C(=O)Oc2ccc3c(=O)c(Oc4ccccc4OC)coc3c2)cc1 | 0.8% (inactive)
CC(=O)Nc1ccc(N/C=C(\C#N)c2nc(-c3ccccc3)cs2)cc1 | 4% (inactive)
CC1CCCN(c2ccc(-c3noc(CN(C)C4CCCCC4)n3)cn2)C1 (configuration not stated) | 10% (inactive)
O=C(Nc1ccc(C(F)(F)F)cc1)N1CCc2[nH]cnc2C1c1ccncc1 (configuration not stated) | 11.1% (inactive)
N#C/C(=C\c1cccn1-c1ccc([N+](=O)[O-])cc1)c1nn(CCO)c(N)c1C#N | -2.4% (inactive) and 4% (inactive)
Cc1nc(-c2ccc(C(=O)Nc3ccc(C)c(F)c3)cc2)cs1 | -6% (inactive)
CCCCN(C)C(=O)C1CCCN(c2ncccc2-c2noc(C3CCC3)n2)C1 (configuration not stated) | 23.9% (inactive)
O=C(C=Cc1ccco1)NCC1COC2(CCCCC2)O1 (configuration not stated) | -5.5% (inactive)
Cc1ccc2c(c1)C(=O)NC1(CCN(C(=O)c3ccc(C(F)(F)F)cc3)CC1)N2C | 4.4% (inactive)
CC(C)NC(=O)N1CCc2[nH]cnc2C1c1ccccn1 (configuration not stated) | 83.5% (active)
Cc1ccc(C(=O)Nc2cnc(N3CCCCC3)nc2)c(C)c1 | 9.7% (inactive)
CC1=C/C(=N\Oc2ccc3noc4c3c2C(=O)c2ccccc2-4)C(C(C)C)=CC1=O | active
COc1ccc2nc3sc(C(=O)NCc4ccco4)cc3cc2c1 | 61% (active)
COC(=O)c1ccc(NC(=O)C(c2ccccc2)n2cccc2)cc1 (configuration not stated) | 75.5% (active)
O=C(Nc1ccccc1[N+](=O)[O-])c1c(F)cccc1F | 2.8% (inactive)
CC(C)Nc1nc(-c2ccccc2O)nc2ccccc12 | -13.2% (inactive)
COCCN=C1Nc2ccccc2CNC12CCN(C(=O)c1cccc(C(F)(F)F)c1)C2 (configuration not stated) | 18.7% (inactive)
CC1CCN(c2ccc(N)cc2)CC1 | 79.6% (active)
CC1(C)CC(=O)C2=C(C1)Nc1ccc3ncccc3c1C2c1ccccc1C(F)(F)F (configuration not stated) | 4% (inactive)
CC(C)(C)C(=O)N1CCCC2(C1)Nc1ccccc1NC2=NCc1ccccc1 (configuration not stated) | 100% (active)
CCOC(=O)CCC(=O)N1CCN(C2=NN=C(c3ccccc3)CS2)CC1 | 32.5% (inactive)
COc1ccc([N+](=O)[O-])cc1C1=N/C(=C/c2cccc(F)c2)C(=O)O1 | -5% (inactive)
O=C(c1ccc(F)cc1)N1CCC(n2nc(-c3ccsc3)ccc2=O)CC1 | 93.2% (active)
O=C(Cc1ccccc1)Nc1ccc(C(=O)Nc2ccc(Cl)cc2Cl)cc1 | -3.3% (inactive)

SMILES | inhibition
Cc1[nH]nc(-c2ccc(S(=O)(=O)N3CCC(N4CCCCC4)CC3)s2)c1C | 7.48% (inactive)
COc1cc(/C=C2/C(=O)N(c3ccc(Cl)c(Cl)c3)N=C2C)cc(Br)c1O | 75% (active)
COc1ccc(N2C(=O)NC3CC2(C)Oc2ccccc23)cc1Cl (configuration not stated) | -0.83% (inactive)
COc1ccc(C(=O)Nc2ccc(-n3nncc3-c3ccccc3)cc2)cc1OC | 57% (active)
CCOc1ccc(-c2cc(C(=O)NCc3ccccn3)c3ccccc3n2)cc1 | -9.8% (inactive) and 70% (active)
Cc1cccc2[nH]c(S(=O)(=O)Cc3ccc(F)cc3Cl)nc12 | -2% (inactive)
COc1ccc(C2CC(=O)Oc3ccc(C(C)(C)C)cc32)cc1 (configuration not stated) | -22.8% (inactive)
COCCNC(=O)N1CCCC2(C1)Nc1ccccc1NC2=NCc1ccccc1 (configuration not stated) | 97.7% (active)
Cc1cc(N2N=NC3C(=O)N(c4ccc(F)cc4)C(=O)C32)ccc1Br (configuration not stated) | -11.3% (inactive)
O=S(=O)(c1cccs1)N(c1ccccc1)C(F)F | -18.8% (inactive)
Cc1ccnc(NC(c2ccc(O)cc2)c2ccc3ccc(C)nc3c2O)c1 (configuration not stated) | 98% (active)
O=C(N1CCCC1)C12CC3CC(C1)CC(c1ccccc1)(C3)C2 | 2.5% (inactive)
Cc1ccccc1Cc1c(C)nc2c(C(=O)NC3CCCCC3)cnn2c1C | 3% (inactive)
COc1ccc(C(=O)N2CCC(c3nc(C(=O)N4CCSCC4)c(C)o3)CC2)cc1F | 5.94% (inactive)
CCNC(=O)C1Cc2ccc(OC)cc2N2CCN(Cc3ccc(Cl)cc3)CC12 (configuration not stated) | 93.9% (active)
CC(=O)N(C)C1(C(=O)NC2CCCCC2)CCCCC1 | 4% (inactive)
Cc1nn(C)c(C)c1Nc1ccc(N2C(=O)CCCC2=O)cc1[N+](=O)[O-] | 1% (inactive)
CC1=C(C#N)C(=O)N(CC(C)O)C(=O)/C1=C\c1ccc(-c2cccc(Cl)c2Cl)o1 (configuration not stated) | 93% (active)
O=C(NCc1ccco1)C1CN(S(=O)(=O)c2cccs2)CC12CCCCC2 (configuration not stated) | 2.15% (inactive)
CC(C)n1c(C2CCN(C(=O)C3(c4ccccc4)CC3)C2)nc2ccncc21 (configuration not stated) | 1.58% (inactive)
Cc1ccc(C2=CC(c3ccc(C)cc3)n3nc(CCCO)nc3N2)cc1 (configuration not stated) | 24% (inactive)
COc1cc(NC(=O)c2noc3c2CCCC3)cc(OC)c1OC | 1.68% (inactive)
O=C(NC1CC2CC1CN2C(=O)c1ccc(C(F)(F)F)cc1)c1cccnc1 (configuration not stated) | 6.1% (inactive)
O=C(CSc1nc(CC(=O)NCc2cccs2)cc(=O)[nH]1)NCc1ccco1 | 100% (active)
Cc1ccccc1NCc1cc(=O)oc2cc(O)c(O)cc12 | 29.6% (inactive)

SMILES | inhibition
CCN(CC(O)COC12CC3CC(CC(C3)C1)C2)C1CCCCC1 (configuration not stated) | -6.1% (inactive)
N#C/C(=C\c1ccc(F)cc1)c1nc(-c2cc3ccccc3oc2=O)cs1 | -8% (inactive)
COc1ccc(CC(=O)Nc2c3c(nc4c2CCC4)CCCC3)cc1OC | 2% (inactive)
O=C(O)c1ccccc1C(=O)Nc1cccc2cccnc12 | 4% (inactive)
CS(=O)(=O)N1CCc2cc(NC(=O)Nc3cccc(C(F)(F)F)c3)ccc21 | 16.1% (inactive)
CCOc1ccc(CNC(=O)C2CCCN(c3ccc(N4CCOCC4)nn3)C2)cc1 (configuration not stated) | -1.05% (inactive)
C=CCNC(=O)C(=O)NCc1ccccn1 | -1.5% (inactive)
COc1ccccc1NC(=O)c1c(NCc2ccncc2)sc2c1CCCC2 | 65% (active)
C[C@H]1[C@H](NC(=O)c2cccc(N(C)C)c2)CC[C@@]23CCCN2C(=O)CCC[C@@H]13 | -15.6% (inactive)
O=C(/C(=C1\Nc2ccc([N+](=O)[O-])cc2N1)[N+](=O)[O-])N1CCCCC1 | 8% (inactive)
CN(C)C(=O)c1cnn(-c2ccccc2)c1-n1cccc1 | 2.9% (inactive)
COc1cccc2cc(-c3cc(=O)oc4cc5c(cc34)CCCC5)oc12 | -2.8% (inactive)
O=C(CCn1c(=O)c2sccc2n(Cc2cccc(Cl)c2)c1=O)NCc1ccccc1 | -2% (inactive)
Cc1cccc(NC(=O)c2nc(-c3cccc(F)c3)n3c2CCCCC3)n1 | 43.6% (inactive)
O=C1OC(/C=C/c2cccc(Cl)c2Cl)=NC/1=C\c1cccc([N+](=O)[O-])c1 | 1% (inactive)
CC(=O)N1CCc2cc(N3CC(C(=O)Nc4cccc(F)c4)CC3=O)ccc21 (configuration not stated) | 90.3% (active)
CCOc1ccc2c(=O)c(Oc3ccccc3)coc2c1 | -2.3% (inactive)
Cc1ccc(C(C)C)cc1OCCN1CCCC1 | -3.2% (inactive)
Cc1cc(O)c2c(=O)c(-c3csc(C)n3)c(C(F)(F)F)oc2c1 | 1% (inactive)
COc1cc(C(=O)N2CCC(Cc3ccccc3)CC2)c([N+](=O)[O-])cc1OC | 54.1% (active)
COc1cccc(C2CC(=O)C3=C(C2)Nc2ccccc2NC3c2cccc(F)c2)c1 (configuration not stated) | 25% (inactive)
CC(=O)N1c2c(cc(Br)cc2S(=O)(=O)Nc2cccc([N+](=O)[O-])c2)CC1C (configuration not stated) | 6% (inactive)
